Test results published in PubChem BioAssay AID1159580 (chemical genetic matrix, 2015).
Values joined by “and” are separate entries in the source; they are usually repeats but may differ in a detail not shown here. Identical values can stand only once. About 2,000 (36%) of roughly 5,500 compounds were called active. About 18% were inconclusive and are not listed. Rule as the data show it: active = normalized growth mostly below about 0.91 (no sharp cut-off); inconclusive = no clear call, values can overlap the other calls; inactive = mostly above about 0.92. Some of the results follow.

Assay: chemical genetic growth profiling, strain panel (AID 1159580);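 also: tested at 20 µM; growth read once vehicle control cultures reached saturation at 30 °C; 1 = growth at the plate median or of vehicle wells; lower values mean less growth of the strain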
Settings: S. cerevisiae deletion strains, growth OD
[1] = locus YHR030C, strain SLT2, stronger effect = lower value
[2] = locus YHR079C, strain IRE1, stronger effect = lower value
[3] = locus YJL095W, strain BCK1, stronger effect = lower value
[4] = locus YJR066W, strain TOR1, stronger effect = lower value
[5] = locus YLR113W, strain HOG1, stronger effect = lower value
[6] = locus YNL183C, strain NPR1, stronger effect = lower value
[7] = locus YOR231W, strain MKK1, stronger effect = lower value
[8] = locus YPL256C, strain CLN2, stronger effect = lower value

Measured: normalized growth

COc1c(CC(=O)c2cc3c(cc2O)OC(C)(C)C(O)C3)ccc2c1C=CC(C)(C)O2 (stereo not drawn)
active: locus YBR021W, strain FUR4, stronger effect = lower value 0.653 | locus YOR184W, strain ser1, stronger effect = lower value 0.851
inactive: locus YBR229C, strain ROT2, stronger effect = lower value 0.998 | locus YCL029C, strain bik1, stronger effect = lower value 0.975 | locus YDL035C, strain GPR1, stronger effect = lower value 1.01 | locus YDL074C, strain BRE1, stronger effect = lower value 0.926 | locus YDL101C, strain DUN1, stronger effect = lower value 1.01 | locus YDL185W, strain tfp1, stronger effect = lower value 1 | locus YDL192W, strain arf1, stronger effect = lower value 0.96 | locus YDR101C, strain arx1, stronger effect = lower value 0.974 | locus YDR162C, strain NBP2, stronger effect = lower value 1.01 | locus YDR318W, strain mcm21, stronger effect = lower value 0.984 | locus YDR388W, stronger effect = lower value 0.994 | locus YDR502C, strain sam2, stronger effect = lower value 1.01 | locus YEL061C, strain CIN8, stronger effect = lower value 1.01 | locus YER110C, stronger effect = lower value 1.01 | locus YER155C, strain BEM2, stronger effect = lower value 0.989 | locus YER167W, strain BCK2, stronger effect = lower value 1 | locus YGL078C, strain dbp3, stronger effect = lower value 1.01 | locus YGL086W, strain mad1, stronger effect = lower value 0.979 | locus YGL248W, strain PDE1, stronger effect = lower value 1.02 | locus YGR078C, strain PAC10, stronger effect = lower value 1.03 | locus YGR135W, strain pre9, stronger effect = lower value 1.05 | locus YGR252W, strain gcn5, stronger effect = lower value 0.937 | [1] 0.955 | locus YHR079C, strain IRE1 (second series), stronger effect = lower value 1 | [2] 0.958 | locus YHR094C, strain hxt1, stronger effect = lower value 1.01 | locus YHR129C, strain ARP1, stronger effect = lower value 0.997 | locus YHR200W, strain rpn10, stronger effect = lower value 1 | locus YIL066C, strain RNR3, stronger effect = lower value 0.997 | locus YIL073C, strain SPO22, stronger effect = lower value 1.05 | locus YIL125W, strain kgd1, stronger effect = lower value 0.982 | locus YIR030C, strain dcg1, stronger effect = lower value 0.987 | [3] 0.981 and 0.988 | locus YJL134W, strain LCB3, stronger effect = lower value 0.996 | locus YJL168C, strain set2, stronger effect = lower value 1.02 | locus YJL187C, strain SWE1 (second series), stronger effect = lower value 1.02 | [4] 0.935 | locus YKL009W, strain mrt4, stronger effect = lower value 0.992 | locus YKL068W, stronger effect = lower value 1 | locus YKL085W, strain MDH1 (second series), stronger effect = lower value 0.998 | locus YKL085W, strain MDH1, stronger effect = lower value 0.998 | locus YKR001C, strain vps1, stronger effect = lower value 0.961 | locus YLR039C, strain RIC1, stronger effect = lower value 1.08 | locus YLR058C, strain SHM2, stronger effect = lower value 0.999 | locus YLR102C, strain apc9, stronger effect = lower value 0.992 | [5] 0.961 | locus YLR262C, strain YPT6, stronger effect = lower value 1.02 | locus YLR268W, strain sec22, stronger effect = lower value 0.977 | locus YLR371W, strain rom2, stronger effect = lower value 0.998 | locus YLR418C, strain cdc73, stronger effect = lower value 0.938 | locus YML016C, strain PPZ1, stronger effect = lower value 0.999 | locus YML032C, strain rad52, stronger effect = lower value 0.982 | locus YML124C, strain tub3, stronger effect = lower value 0.984 | locus YMR078C, strain ctf18, stronger effect = lower value 1 | locus YMR223W, strain ubp8, stronger effect = lower value 1.01 | locus YMR263W, strain SAP30, stronger effect = lower value 0.996 | locus YMR307W, strain GAS1, stronger effect = lower value 0.807 | locus YNL067W, strain RPL9B, stronger effect = lower value 1.01 | locus YNL128W, strain TEP1, stronger effect = lower value 1.01 | locus YNL153C, strain GIM3, stronger effect = lower value 1.06 | [6] 0.937 | locus YNL233W, strain BNI4, stronger effect = lower value 0.997 | locus YNL250W, strain rad50, stronger effect = lower value 1.06 | locus YNL271C, strain bni1, stronger effect = lower value 0.996 | locus YNL298W, strain CLA4, stronger effect = lower value 0.991 | locus YNL307C, strain MCK1, stronger effect = lower value 0.988 | locus YNR052C, strain pop2, stronger effect = lower value 0.993 | locus YOL012C, strain htz1 1.64 | locus YOL147C, strain pex11, stronger effect = lower value 0.988 | locus YOR061W, strain CKA2, stronger effect = lower value 0.996 | locus YOR069W, strain VPS5, stronger effect = lower value 1 | locus YOR136W, strain idh2, stronger effect = lower value 0.996 | locus YOR144C, strain elg1, stronger effect = lower value 0.995 | [7] 0.951 | locus YOR316C, strain cot1, stronger effect = lower value 0.998 | locus YPL055C, strain LGE1, stronger effect = lower value 0.942 | [8] 0.962 | locus YPR119W, strain clb2, stronger effect = lower value 0.999 | locus YPR141C, strain kar3, stronger effect = lower value 1 | locus YPR163C, strain tif3, stronger effect = lower value 0.988 | locus YPR167C, strain met16, stronger effect = lower value 1 | strain wtn01, stronger effect = lower value 0.972

COc1c(-c2coc3cc4c(cc3c2=O)CC(O)C(C)(C)O4)ccc2c1C=CC(C)(C)O2 (stereo not drawn)
inactive: locus YAL021C, strain ccr4, stronger effect = lower value 0.992 | locus YAL026C, strain drs2, stronger effect = lower value 0.978 | locus YAL030W, strain snc1, stronger effect = lower value 0.996 | locus YBL061C, strain skt5, stronger effect = lower value 0.983 | locus YBR009C, strain hhf1, stronger effect = lower value 0.97 | locus YBR023C, strain chs3, stronger effect = lower value 0.983 | locus YBR171W, strain sec66, stronger effect = lower value 0.973 | locus YBR231C, strain swc5, stronger effect = lower value 0.989 | locus YBR279W, strain paf1, stronger effect = lower value 0.989 | locus YCL011C, strain gbp2, stronger effect = lower value 0.992 | locus YCL016C, strain dcc1, stronger effect = lower value 0.986 | locus YCL069W, strain vba3, stronger effect = lower value 0.97 | locus YCR088W, strain abp1, stronger effect = lower value 0.979 | locus YDL005C, strain med2, stronger effect = lower value 0.972 | locus YDL040C, strain nat1, stronger effect = lower value 0.987 | locus YDR001C, strain nth1, stronger effect = lower value 0.979 | locus YDR069C, strain doa4, stronger effect = lower value 1 | locus YDR137W, strain rgp1, stronger effect = lower value 0.902 | locus YDR159W, strain sac3, stronger effect = lower value 0.973 | locus YDR195W, strain ref2 1.05 | locus YDR297W, strain sur2, stronger effect = lower value 0.978 | locus YDR334W, strain swr1, stronger effect = lower value 0.958 | locus YDR335W, strain msn5, stronger effect = lower value 0.974 | locus YDR392W, strain spt3, stronger effect = lower value 0.829 | locus YEL003W, strain gim4, stronger effect = lower value 0.99 | locus YEL037C, strain rad23, stronger effect = lower value 0.973 | locus YEL061C, strain CIN8 (second series), stronger effect = lower value 0.98 | locus YER015W, strain faa2, stronger effect = lower value 0.991 | locus YER016W, strain bim1, stronger effect = lower value 0.992 | locus YER111C, strain swi4, stronger effect = lower value 0.973 | locus YER155C, strain BEM2 (second series), stronger effect = lower value 0.967 | locus YFR010W, strain ubp6, stronger effect = lower value 0.989 | locus YGL167C, strain pmr1, stronger effect = lower value 0.969 | locus YGL173C, strain kem1, stronger effect = lower value 0.989 | locus YGL227W, strain vid30, stronger effect = lower value 0.992 | locus YGL240W, strain doc1, stronger effect = lower value 0.979 | locus YGL253W, strain hxk2, stronger effect = lower value 0.983 | locus YHR013C, strain ard1, stronger effect = lower value 0.954 | locus YHR027C, strain rpn1, stronger effect = lower value 1 | [1] 0.932 | [2] 0.929 | locus YHR142W, strain chs7, stronger effect = lower value 0.942 | locus YJL092W, strain hpr5, stronger effect = lower value 0.99 | locus YJL095W, strain BCK1 (second series), stronger effect = lower value 0.983 | [3] 0.94 | locus YJL115W, strain asf1, stronger effect = lower value 0.971 | locus YJL129C, strain trk1, stronger effect = lower value 0.887 | locus YJL154C, strain vps35, stronger effect = lower value 0.97 | locus YJL164C, strain tpk1, stronger effect = lower value 0.974 | locus YJL166W, strain qcr8, stronger effect = lower value 0.979 | locus YJL187C, strain SWE1, stronger effect = lower value 0.991 | [4] 0.865 | locus YKL160W, strain elf1, stronger effect = lower value 0.992 | locus YKR026C, strain gcn3, stronger effect = lower value 0.957 | locus YKR091W, strain srl3, stronger effect = lower value 0.992 | locus YLL001W, strain dnm1, stronger effect = lower value 0.991 | locus YLL026W, stronger effect = lower value 0.989 | locus YLL041C, strain sdh2, stronger effect = lower value 1.01 | locus YLR027C, strain aat2, stronger effect = lower value 0.996 | [5] 0.996 | locus YLR221C, strain rsa3, stronger effect = lower value 0.991 | locus YLR258W, strain gsy2, stronger effect = lower value 0.965 | locus YLR262C, strain YPT6 (second series), stronger effect = lower value 0.877 | locus YLR320W, strain mms22, stronger effect = lower value 0.962 | locus YLR342W, strain FKS1, stronger effect = lower value 0.98 | locus YLR357W, strain rsc2, stronger effect = lower value 0.967 | locus YLR370C, strain arc18, stronger effect = lower value 0.995 | locus YLR384C, strain iki3, stronger effect = lower value 0.976 | locus YML120C, strain ndi1, stronger effect = lower value 1.01 | locus YMR058W, strain fet3, stronger effect = lower value 0.993 | locus YMR125W, strain sto1, stronger effect = lower value 0.988 | locus YMR129W, stronger effect = lower value 0.982 | locus YMR205C, strain PFK2, stronger effect = lower value 0.961 | locus YMR231W, strain pep5, stronger effect = lower value 0.963 | locus YNL071W, strain lat1, stronger effect = lower value 0.975 | [6] 0.922 | locus YNL209W, strain ssb2, stronger effect = lower value 1 | locus YNL248C, strain rpa49, stronger effect = lower value 0.971 | locus YNL322C, strain KRE1 (second series), stronger effect = lower value 1.02 | locus YNR049C, strain mso1, stronger effect = lower value 0.99 | locus YOR001W, strain rrp6, stronger effect = lower value 0.973 | locus YOR070C, strain gyp1, stronger effect = lower value 0.992 | locus YOR080W, strain dia2, stronger effect = lower value 0.994 | locus YOR083W, strain WHI5, stronger effect = lower value 0.978 | locus YOR106W, strain vam3, stronger effect = lower value 0.962 | [7] 0.94 | locus YOR265W, strain rbl2, stronger effect = lower value 0.98 | locus YOR290C, strain snf2, stronger effect = lower value 0.955 | locus YPL051W, strain arl3, stronger effect = lower value 0.972 | locus YPL078C, strain atp4, stronger effect = lower value 0.972 | locus YPL106C, strain sse1, stronger effect = lower value 1.01 | locus YPL240C, strain hsp82, stronger effect = lower value 0.982 | [8] 0.922
active: locus YOR270C, strain vph1, stronger effect = lower value 0.608
